Pin1 inhibitor: inhibitors of human Pin1; Q13526; Pin1 FP peptide displacement, HiFluor488, 10 min; Potency, µM (top dose mostly 115 µM), for the others: at the top dose activity, negative = inhibition, actives largely listed as inhibitors; 0.009% of 390,000 active; active = well fitted inhibition curve with a large enough effect in the polarisation, with a control signal flat, not every such curve was filed as active; inconclusive = small, poorly fitted or top-dose-only effect, or effect the other way, or a change in a side signal; inactive = no such curve, though single readings can be large or run the other way; the % refers to the polarisation; also: % is scaled to controls: 0 for no effect and ±100 for the full control effect
VDR inh: inhibitors of human vitamin D receptor | Potency, µM, for inactives: max response, negative = inhibition, usual class: inhibitors | VDR-SRC2-3 peptide fluorescence polarization, 2 h | 0.93% of 400,000 active; also: % is scaled to controls: 0 for no effect and ±100 for the full control effect
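Inhibition of the VDR/SRC2-3 peptide interaction is quantified by fluorescence polarization. Compounds (23 nl, pintool) incubate with the reagents for 2 hours at ambient room temperature.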
TDP1 inh: blocks human tyrosyl-DNA phosphodiesterase 1; Q9NUW8; Potency, µM (doses to about 130 µM), without a hit: at the highest dose activity change, negative = inhibition, hits mostly inhibitors; 0.28% of 350,000 active; recombinant TDP1, AlphaScreen DNA substrate cleavage; also: % is scaled to controls: 0 for no effect and ±100 for the full control effect; nearly all actives have a fitted effect of over 40% in size
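Enzyme-compound mixtures sat 15 min at room temperature, followed by a 5 min reaction with 15 nM final substrate and 10 min with AlphaScreen beads. Recombinant human Tdp1 was used at 1 nM final.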
PLK1 PBD block: inhibitors of human PLK1 polo-box domain binding; P53350; Plk1 PBD binding of FITC phosphopeptide, fluorescence polarization; Potency, µM, for the others: max response, negative = inhibition, usual class: inhibitors; 2.8% of 360,000 active; also: series mostly up to about 57 µM; % is scaled to controls: 0 for no effect and ±100 for the full control effect; nearly all actives have a fitted effect of over 65% in size
Target sequence (P53350 whole entry, looked up, the tested form may be a part): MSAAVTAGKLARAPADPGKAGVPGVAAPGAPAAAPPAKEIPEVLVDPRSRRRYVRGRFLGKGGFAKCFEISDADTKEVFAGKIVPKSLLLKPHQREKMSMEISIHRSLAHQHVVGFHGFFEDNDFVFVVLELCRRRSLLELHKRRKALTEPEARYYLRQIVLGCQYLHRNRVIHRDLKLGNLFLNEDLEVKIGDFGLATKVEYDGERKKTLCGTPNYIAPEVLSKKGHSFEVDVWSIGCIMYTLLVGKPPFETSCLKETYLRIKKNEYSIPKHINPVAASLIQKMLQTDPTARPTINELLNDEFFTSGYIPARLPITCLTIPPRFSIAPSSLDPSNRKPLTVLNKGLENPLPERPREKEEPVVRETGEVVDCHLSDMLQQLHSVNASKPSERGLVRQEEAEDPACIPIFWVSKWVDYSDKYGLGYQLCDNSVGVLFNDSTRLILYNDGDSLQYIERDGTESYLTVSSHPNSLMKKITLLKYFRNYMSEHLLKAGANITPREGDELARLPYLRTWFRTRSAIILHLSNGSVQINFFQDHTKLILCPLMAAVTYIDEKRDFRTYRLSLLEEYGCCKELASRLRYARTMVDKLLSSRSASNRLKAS
ASM inhibitor: human S-ASM enzyme inhibition; P17405; placental ASM, HMU-PC fluorogenic substrate, 60 min; Potency, µM (doses to about 57.5 µM), for the others: at the top dose activity change, negative = inhibition, most hits filed as inhibitors; 0.006% of 340,000 active; AID 504937
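HMU-PC0 cleavage (9 uM final) by human placental ASM, 60 min at 37 °C following 10 min compound exposure at RT; stopped at pH 10, fluorescence Ex 386/Em 447 nm.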
Tb PFK block: blocks T. brucei phosphofructokinase; Potency, µM (titrated, usually from 57.5 µM), inactives show top-dose activity, negative = inhibition, most hits filed as inhibitors; T. brucei PFK, ADP-Glo luminescence; AID 485367; 0.17% of 330,000 active;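 also: 0% = uninhibited 1x PFK enzyme wells and -100% = no-enzyme wells; nearly all actives have a fitted effect of over 60% in size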
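Compounds were pin-transferred as a titration series up to 57 uM into substrate buffer (0.5 mM F6P, 0.1 mM ATP, pH 8.0), then 1.25 nM PFK was added and reactions ran 45 min before ADP-Glo detection.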
Active calls of the source: *; i = inactive; ? = inconclusive; . = no result shown; [ ] = dose if it differs, or a comment. The list is not random: actives were taken first. Their share in the collection is about 3.1%. Unless noted, calls follow the shape of the dose curve; as a rule, active = well fitted curve in the direction sought with a large enough effect; inconclusive = small, poorly fitted or top-dose-only effect, or another doubt; inactive = no such curve, though single readings can be large; an effect the other way counts as inactive or inconclusive. Potency is read from the fitted curve at half-maximal effect.

SMILES	Pin1 inhibitor	VDR inh	TDP1 inh	PLK1 PBD block	ASM inhibitor	Tb PFK block
CSCC[C@H](NC(=O)[C@H](CC(C)C)NC(=O)CNC(=O)[C@H](Cc1ccccc1)NC(=O)[C@H](Cc1ccccc1)NC(=O)[C@H](CCC(N)=O)NC(=O)[C@H](CCC(N)=O)NC(=O)[C@@H]1CCCN1C(=O)[C@H](CCCCN)NC(=O)[C@@H]1CCCN1C(=O)[C@@H](N)CCCN=C(N)N)C(N)=O	.	-6%	8%	.	.	.
Clc1ccc(SCNc2ccccc2Cl)cc1	3%	?	.	9.5µM*	-7%	0%
O=C(Nc1ccc(F)cc1F)N1CCCC(c2nc(-c3ccc(F)cc3)no2)C1 (stereo not drawn)	-9%	-27%	0%	12µM*	-2%	-1%
COc1ccccc1CNC(=O)CSc1ccc(-c2sc(-c3ccccc3)nc2C)nn1	?	7%	0%	.	.	.
CCN(CC)c1nc(N)c2c(N)nc3c(c2c1C#N)CC(c1ccccc1)O3 (stereo not drawn)	11%	26%	2%	2%	57%	-9%
CC(CCC(=O)O)C1CCC2C3CC[C@H]4CC(O)CC[C@@]4(C)C3C=C[C@]12C (stereo partly drawn)	.	28µM*	7%[56.1 µM]	.	.	.
CC(OC(=O)CSc1ccc([N+](=O)[O-])cc1)C(=O)NCc1ccccc1 (stereo not drawn)	4%	79µM*	5%	4.7µM*	-4%	-9%
O=C1CCc2cc(S(=O)(=O)Nc3cccc(B(O)O)c3)ccc2N1	-3%	.	0%	.	.	.
O=C(/C=C/c1ccc([N+](=O)[O-])cc1)/C=C/c1ccco1	.	.	5%	.	.	?
Cc1ccc(C(=O)n2ncn(C)c2=S)cc1	-15%	?	.	9.5µM*	3%	-1%
COc1ccc2c(Sc3ccccc3)c(C(=O)NCCCN3CCCCC3)[nH]c2c1	-6%	11%	9%	.	.	.
C=CCc1cccc(C=NNC(=O)CN2CCN(Cc3ccccc3)CC2)c1O	.	-1%	.	.	.	.
COc1cc([N+](=O)[O-])cc(/C=N/NC(=O)Cn2nccc2C)c1O	?	?	9%	27µM*	0%	3%
CC1=C(C)CC(C(=O)Nc2ccc(C(=O)N3CCOCC3)cc2)C(C(=O)O)C1 (stereo not drawn)	0%	-22%	-5%	21µM*	6%	-12%
COc1ccc(C(C#N)=C2C=CC(=NO)C(C)=C2Cl)cc1	-10%	?	.	-25%	?	.
C=CCN=c1scc(-c2ccco2)n1/N=C/c1ccc(O)c(O)c1O	?	-12%	.	7.5µM*	-1%	1%
COC(=O)c1ccc(-n2cncn2)c([N+](=O)[O-])c1	5%	9%	-1%	27µM*	-1%	3%
CCSC1(SCC)N=C(N)C2(C#N)C(c3ccc(OC)c(OC)c3OC)C12C#N (stereo not drawn)	6%	?	0%	13µM*	1%	-2%
CC(C)(C)c1ccc(C(=S)N2CCN(c3ccccc3)CC2)cc1	-5%	?	5%	24µM*	-7%	-2%
O=C(O)c1ccc(N2CC3CC(C2)c2cccc(=O)n2C3)c(NC(=S)Nc2ccc(Cl)cc2Cl)c1 (stereo not drawn)	3%	?	-3%	12µM*	3%	-11%
Cc1cc2c(s1)c1cnn(Cc3c(F)cccc3C(F)(F)F)c(=O)c1n2C	-4%	.	.	.	.	.
COc1ccc(CNC(=O)Nc2ccc(OC)cc2)cc1	-7%	8%	1%	-4%	7%	-8%
CC(=O)Nc1ccc(/C=C/C(=O)c2ccc(-n3nncc3-c3ccccc3)cc2)cc1	49%	?	4%	.	.	.
COc1ccc(Br)cc1Cn1nnc(C(=O)Nc2cccc(SC)c2)c1N	20%	-12%	2%	.	.	.
O=C(CCc1ccc(S(=O)(=O)N2CCOCC2)cc1)N/N=C/c1ccc(O)c(O)c1O	?	-1%	-8%	11µM*	-10%	-11%
SMILES	Pin1 inhibitor	VDR inh	TDP1 inh	PLK1 PBD block	ASM inhibitor	Tb PFK block
CCc1cccc(-n2c(=O)c3cccnc3n2CC(=O)NCc2ccc(C)cc2)c1	3%	6%	-3%	.	.	.
CCOC(=O)C1C(c2ccc3c(c2)OCO3)NC(=O)NC1(O)C(F)(F)F (stereo not drawn)	-2%	?	7%	3µM*	2%	-1%
CS(=O)(=O)/C=C/c1nc(Nc2cc(F)cc(F)c2)c2ncn(CC(F)F)c2n1	?	.	1%	.	.	.
Cc1nn(C)cc1-c1n[nH]c(=S)n1-c1ccc(Cl)cc1	-1%	-20%	5%	-11%	5%	-2%
COc1ccccc1CNc1cc(C)nc2nc(-c3ccc(C)cc3)nn12	20%	18%	3%	.	.	.
O=C(c1ccccc1)N1N=C(c2ccccc2)CC1c1ccccc1O (stereo not drawn)	2%	?	-2%	3.4µM*	-13%	2%
Cc1ccc(Cn2c(=O)n(-c3cccc(C(F)(F)F)c3)c(=O)c3c(C)c(C)sc32)c(C)c1	-21%	-10%	-2%	.	.	.
COc1ccc(Cl)c2sc(N3CCN(C(=O)c4ccco4)CC3)nc12	-4%	-3%	-4%[0.505 µM]	-4%	-3%	-4%
O=C(Nc1nc(-c2ccccn2)cs1)c1ccc([N+](=O)[O-])o1	?	-12%	4%	13µM*	3%	-21%
CC(=O)Nc1ccc(NC(=O)CSc2ccccn2)cc1	5%	1%	6%	-1%	-1%	0%
COc1ccc2c(c1)OC/C(=C\c1ccc(OC)c(O)c1)C2=O	.	20µM*	15%[56.1 µM]	.	.	.
Cn1nc(-c2ccc(Cl)cc2)c2cc(C(=O)NC3CC3)sc21	0%	?	4%	30µM*	-12%	-2%
COc1ccc(-c2cn(-c3ccc(C)cc3C)c(=S)[nH]2)cc1OC	-11%	-6%	.	-24%	-3%	-4%
Cc1cccc(C(=O)n2c(=S)nc3ccccn32)c1	6%	79µM*	-2%	24µM*	-3%	-1%
CCN(CC#CCC(O)(c1ccccc1)c1ccccc1)C(C)C	0%	-27%	0%	27µM*	5%	4%
Cc1cc(=O)n(Cc2ccccc2)c2ccccc12	2%	-10%	.	21µM*	-2%	-6%
O=[N+]([O-])c1ccc(Oc2ncccn2)cc1	-12%	12%	.	-13%	7%	.
Cc1ccc(N2CC(C(=O)NCCS(=O)(=O)N3CCN(c4ccccc4F)CC3)CC2=O)cc1 (stereo not drawn)	-1%	?	-3%	11µM*	-2%	0%
O=S(=O)(NCCN1CCOCC1)c1ccc(Cl)c(Cl)c1	-4%	-8%	.	-16%	-2%	0%
O=C(Oc1ccccc1)c1ccc(NC(=O)c2ccco2)cc1	-1%	-22%	2%	24µM*	-1%	-4%
CCOC(=O)c1c(NC(=O)c2cc(-c3cccc(O)c3)on2)sc(C(C)=O)c1C	18%	-9%	-3%	-11%	-4%	7%

Screening results as filed in PubChem BioAssay.
